The whole screen tested about 2,300 compounds, of which about 790 (34%) were called active. This is one part of the list. Potency and affinity values are given separately. Unmarked numbers belong to inactive results. The rule behind the calls is not given here.
Test: THP-1 cell cytotoxicity, dose response, cytotoxicity control for non-replicating M. tuberculosis project (AID 489025)
Details: THP-1 cell viability; series mostly up to 40 µM; viability: at the top concentration

| Structure (SMILES) | viability |
| --- | --- |
| COc1cccc(/C=N/N2C(=O)CSC2=S)c1O | 112% |
| CCCC(C)C(=O)Nc1ccc(Cl)cn1 (configuration not stated) | 114% |
| O=[N+]([O-])c1ccc(N2CCCCCC2)c2nonc12 | 112% |
| CC1CCCN(CCC(=O)c2ccc(Br)cc2)C1 (configuration not stated) | 98.7% |
| C/C(=N\Nc1cccc2cccnc12)c1ccccn1 | 79.8% |
| CC(OC(=O)c1ccc2c(=O)n3c(nc2c1)CCCCC3)C(=O)Nc1ccc(Cl)cn1 (configuration not stated) | 80.8% |
| CCOC(=O)c1cc(-c2csc(COc3ccccc3)n2)on1 | 95.9% |
| O=C(N/N=C/c1cn[nH]c1-c1ccccc1)c1ccco1 | 96.9% |
| Cc1occc1C(=O)N/N=C/c1ccc[nH]1 | 82.8% |
| COc1cc(Cl)cc(/C=N/NC(N)=O)c1O | 103% |
| Cn1cccc1/C=N/NC(=O)c1ccco1 | 102% |
| O=C(OCc1ccc([N+](=O)[O-])cc1)c1cc2ccccc2oc1=O | 96.3% |
| Cc1cccc(NC(=O)c2cc3ccccc3oc2=O)c1 | 87.6% |
| COc1ccccc1/C=C/C=N/NC(=O)c1ccncc1 | 75.8% |
| Cc1cc(C)n(-c2ccc(C(=O)OCC(=O)Nc3cc(Cl)ccc3[N+](=O)[O-])cc2)n1 | 104% |
| COc1ccc(OC(=O)C2CC(=O)N(c3ccc(C)cc3)C2)cc1 (configuration not stated) | 108% |
| O=C(COC(=O)c1cccs1)NCCC1=CCCCC1 | 96.1% |
| CCCCN(C)C(=O)c1cc2cc3ccc(OC)cc3nc2s1 | 85.8% |
| CN(CC(=O)Nc1ccc(C#N)cc1)Cc1ccc(Cl)c(Cl)c1 | 102% |
| Cc1ccnc(NC(=O)COc2ccc3c(c2)CCC3)c1 | 107% |
| Cc1cccnc1NC(=O)COc1ccc2oc3c(c2c1)CCCC3 | 79.2% |
| O=C(O)COc1ccc2occ(C(=O)c3ccccc3)c2c1 | 118% |
| O=C(N/N=C\c1ccco1)c1cncc(Br)c1 | 108% |
| Cc1onc(-c2ccccc2)c1C(=O)Nc1nnc(COc2ccc(Cl)cc2)s1 | 102% |
| O=C(N/N=C/c1ccc([N+](=O)[O-])s1)c1ccncc1 | 102% |

| Structure (SMILES) | viability |
| --- | --- |
| CC(/C=C/c1ccco1)=N/NC(=O)c1ccc(C)nc1 | 94.9% |
| CC(=O)N1N=C(c2ccccc2)OC1c1ccc([N+](=O)[O-])s1 (configuration not stated) | 99.8% |
| CNC(=S)N1CCN(c2c(F)cc3c(=O)c(C(=O)O)cn(C4CC4)c3c2OC)CC1C (configuration not stated) | 110% |
| O=C(Oc1ccc(F)cc1)c1ccc2c(=O)n3c(nc2c1)CCC3 | 106% |
| CCN(CC)C(=O)c1sc2nc(-c3ccccc3)ccc2c1N | 72.4% |
| O=C(Nc1ccc(Br)cc1)c1cc([N+](=O)[O-])cc([N+](=O)[O-])c1 | 92% |
| Cc1ccc(C(=O)CCNc2ccc(F)c(Cl)c2)o1 | 116% |
| CCCCSc1nnc(-c2ccc(C)cc2)o1 | 108% |
| CC1=NN(c2ccc(C(=O)O)cc2)C(=O)/C1=C\c1ccc(OC(=O)c2cccs2)cc1 | 112% |
| O=C(N/N=C/c1ccc(Br)s1)c1ccncc1 | 112% |
| CCC(=O)N/N=C/c1ccc(-c2ccc(Cl)cc2)o1 | 103% |
| Cc1ccc(C(=O)N/N=C\c2ccc[nH]2)cn1 | 97.8% |
| O=C(N/N=C/c1cccs1)c1cncc(Br)c1 | 101% |
| Cc1ccc(/C=N/NC(=O)c2ccncc2)s1 | 114% |
| COc1ccc(C(=O)COC(=O)c2ccc([N+](=O)[O-])s2)cc1OC | 98.1% |
| Cc1ccc(NC(=O)CC2SC3=NCCCN3C2=O)c(C)c1 (configuration not stated) | 86.8% |
| CCC1CCC(c2nnc(-c3ccc([N+](=O)[O-])cc3)o2)CC1 (configuration not stated) | 110% |
| Nc1ccc(Br)c2cccnc12 | 110% |
| CCC(C)n1c(=S)[nH]c2ccccc2c1=O (configuration not stated) | 90.4% |
| O=C(N/N=C/c1ccc(Br)s1)c1cccnc1 | 112% |
| CC(C)(C)OC(=O)N/N=C\c1ccc([N+](=O)[O-])s1 | 113% |
| COc1cc(/C=C2/C(=O)NN(c3cccc(F)c3)C2=O)ccc1OC(=O)c1ccco1 | 111% |
| CCOc1ccc(Nc2ccc([N+](=O)[O-])c3nonc23)cc1 | 83.1% |
| CS/C(Nc1cc(Cl)ccc1Cl)=C(/C#N)C(=O)c1ccco1 | 72.6% |
| Cc1ccc(NC(=O)C(=O)NNC(=O)c2ccccc2C)cc1Cl | 86.4% |

| Structure (SMILES) | viability |
| --- | --- |
| CCOC(=O)N1CCN(c2cc(C)c([N+](=O)[O-])cc2F)CC1 | 92.8% |
| Cc1ccc(CN2CC(C(=O)OCc3ccccc3Cl)CC2=O)cc1 (configuration not stated) | 121% |
| Cc1cccc(C)c1NC(=O)c1sc(N)nc1-c1ccccc1 | 100% |
| Cc1ccc2cc(/C=N/NC(=O)[C@H](C)NC(=O)OC(C)(C)C)c(Cl)nc2c1 | 84.4% |
| Cc1ccc(NC(=O)c2noc(C(C)C)c2[N+](=O)[O-])cc1 | 99.2% |
| O=C(N/N=C/c1cccc(F)c1)c1c(O)c2ccccc2[nH]c1=O | 80.8% |
| CC(=O)Oc1ccc(/C=C2\N=C(C3CCCCC3)OC2=O)cc1 | 106% |
| COc1cc(N=c2ssnc2Cl)cc(OC)c1OC | 85.6% |
| O=C(CCSc1nnc(-c2ccncc2)o1)Nc1cccc(Cl)c1 | 82.2% |
| CCn1ccc(C(=O)Nc2cccc(Cl)c2)n1 | 99.6% |
| CCN1CCN(Cc2cc(C(C)(C)C)c(O)c(C(C)(C)C)c2)CC1 | 107% |
| CC(=O)Nc1cccc(-c2nc3ccccc3c(=O)o2)c1 | 93% |
| CCCCOC(=O)Cn1c(-c2ccccc2)nc2ccccc2c1=O | 107% |
| O=C(Nc1ccccn1)c1ccc(C(=O)c2ccccc2)cc1 | 86.9% |
| O=C(Nc1cccnc1)c1ccc(-c2ccc(Cl)cc2)o1 | 78% |
| CCCOC(=O)c1ccc(NC(=O)c2ccc(Br)o2)cc1 | 70.8% |
| CC(C)(C)c1ccc(OCCC(=O)OCC(=O)NC2CC2)cc1 | 97.6% |
| O=C(NC1CCOc2ccccc21)c1ccc(Cl)nc1 (configuration not stated) | 104% |
| Cc1ccccc1-n1nnc2c(=O)oc3ccccc3c21 | 117% |
| NC(=O)C1CCN(C2CC(=O)NC2=O)CC1 (configuration not stated) | 125% |
| O=C(c1cc2ccccc2o1)c1nc2c(n1O)CCCCC2 | 101% |
| O=C(Nc1ncc(Cc2ccccc2)s1)C1=NCCN1 | 101% |
| CCOC(=O)Cc1ccc(NCc2ccc(Cl)cc2)cc1 | 82.2% |
| CCOC(=O)C1(O)CC(C)=NN1C(=O)c1cccc(Br)c1 (configuration not stated) | 88.5% |
| CCOC(=O)c1c(C)nc2c3ccccc3ccn12 | 113% |

| Structure (SMILES) | viability |
| --- | --- |
| CCOC(=O)Cc1cc(=O)n2[nH]cc(-c3ccc(Cl)cc3)c2n1 | 87.2% |
| O=C1CC(N2CCN(c3ccccc3)CC2)C(=O)N1CCc1ccccc1 (configuration not stated) | 97.6% |
| CCOc1ccc(NC(=O)COC(=O)C2(C)CC2(Cl)Cl)c([N+](=O)[O-])c1 (configuration not stated) | 94.1% |
| Cc1ccc(Sc2ncccc2N)cc1 | 104% |
| Cc1ccc2oc(=O)c3cc(C(=O)NCCCN4CCCCCC4)sc3c2c1 | 80.9% |
| O=C(NCCCN1CCOCC1)c1ccc(CSc2ccc(Cl)cc2)cc1 | 71.3% |
| CC(=O)N1CCC(=NNC(=O)c2cccs2)CC1 | 112% |
| Cc1cccc(CSc2nnc(-c3ccco3)o2)c1 | 94.8% |
| C#CCSc1nnc(-c2ccc(O)cc2)o1 | 112% |
| C#CCSc1nnc(-c2ccc([N+](=O)[O-])cc2)o1 | 92.9% |
| CCOc1ccc(CC(=O)N2N=C(C)CC2(O)C(F)(F)F)cc1 (configuration not stated) | 103% |
| O=C(CNC1CCCC1)Nc1ccc(N2CCCCCC2)cc1 | 91.9% |
| N#Cc1ccc(N=c2ssnc2Cl)cc1 | 112% |
| COc1cc(N=c2ssnc2Cl)cc(OC)c1 | 117% |
| CC(=O)Nc1ccc(NC(=O)[C@@H]2CCCC[C@@H]2C(=O)O)cc1 | 85.2% |
| CC(C)N=C1SC(CC(=O)Nc2ccccc2)C(=O)N1C(C)C (configuration not stated) | 85.1% |
| CC(C)(C)c1ccc(C(=O)N2CCCC2)s1 | 90.3% |
| CC1(C)OC(c2ccccc2)=C/C(=C\C=N\NC(=O)c2ccncc2)O1 | 75.6% |
| Cc1ccc(NC(=O)CCSc2nnc(-c3ccco3)o2)cc1 | 104% |
| O=C1/C(=C/c2ccco2)CCC1C1CCCC1 (configuration not stated) | 98% |
| COc1ccc(CC(=O)Nc2nccs2)cc1OC | 105% |
| O=C(Oc1ccc(/C=N/O)cc1)c1ccccc1Cl | 115% |
| N/C(=N\OC(=O)c1cccc2ccccc12)c1cccnc1 | 121% |
| N/N=C(/Cc1nc2ccccc2[nH]1)c1ccc([N+](=O)[O-])cc1 | 104% |
| Cc1ccc(-c2nnc(Cc3ccc([N+](=O)[O-])cc3)o2)cc1 | 95.5% |

| Structure (SMILES) | viability |
| --- | --- |
| O=C(Nc1nc2ccccc2[nH]1)c1cccc([N+](=O)[O-])c1 | 106% |
| O=[N+]([O-])c1ccc2nc(SCc3cn4ccccc4n3)[nH]c2c1 | 123% |
| Cc1ccc2cc3c(nc2c1)OCC3 | 108% |
| Fc1ccc(N2CCN(Cc3nnc(-c4ccccc4)o3)CC2)cc1 | 105% |
| O=C1CCCCC1Sc1nnc(-c2ccc3c(c2)OCO3)o1 (configuration not stated) | 107% |
| O=C(COC(=O)c1ccccc1Cl)NCCC1=CCCCC1 | 93.1% |
| Cc1ccc2c(C)ccc(O)c2n1 | 123% |
| CN1C(=O)CC(N2CCC(c3nc4ccccc4s3)CC2)C1=O (configuration not stated) | 97.2% |
| FC(F)(F)c1ccc(NCCc2ccccc2)nc1 | 98% |
| CN(C)/C=C1/C(=O)N(c2ccc([N+](=O)[O-])cc2)N=C1c1ccccc1 | 101% |
| Cc1cc(C)n2nc(N)c(N=Nc3ccccc3)c2n1 | 95.3% |
| S=C1CN=C(c2ccccc2)c2cc(Cl)ccc2N1 | 90.6% |
| CC(C)c1ccc(N2C(=O)CC(Sc3ncn[nH]3)C2=O)cc1 (configuration not stated) | 98.1% |
| CCOC(=O)COn1c2c(c3c4no[n+]([O-])c4ccc31)CCCC2 | 123% |
| CN(C)CCNc1c2c(c(C#N)c3nc4ccccc4n13)CCCC2 | 99.4% |
| CC1=NN(c2ccccc2)C(=O)C1C(=O)c1ccccc1 (configuration not stated) | 76.9% |
| Oc1ccccc1CN1CCCC(N2CCN(c3cccc(C(F)(F)F)c3)CC2)C1 (configuration not stated) | 73.8% |
| N=C1/C(=C/c2ccc(OC(=O)c3ccco3)cc2)C(=O)N=C2SC=CN12 | 108% |
| CCc1ccc(C2=C/C(=C/c3cccnc3)C(=O)O2)cc1 | 126% |
| Cc1ccc(OCC(=O)OCc2c(C)noc2C)cc1C | 123% |
| CCOc1ccc(NC(=O)COc2ccc3c(c2)OCO3)cc1 | 103% |
| O=C(COC(=O)c1ccccc1Br)Nc1ccccc1F | 107% |

— PubChem BioAssay AID489025 (Southern Research Specialized Biocontainment Screening …, 2010)
